# Many of the other results were omitted from the sample, so hits are more common in it than they were.
# HT1080 IDH1KD tx – HT-1080 IDH1 knockdown cell toxicity (counter line) | HT-1080 IDH1 knockdown viability, ATP luminescence, 48 h | Potency, µM (doses to about 46.1 µM), for inactives: at the top dose activity, negative = toxicity, usual class: cytotoxic | 360,000 tested, 2% active | AID 686971;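 further: potency means the concentration at half of the fitted maximal effect; 0% = DMSO wells and -100% = cell-free medium wells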
#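 Viability of IDH1-knockdown HT-1080 fibrosarcoma cells was assessed by CellTiter-Glo after 48 h at 37 °C with titrated compound; concentration-effect curves were classified by fit quality and response size.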
# DT40 TDP1 CPT – growth inhibition of DT40 Tdp1-/-;hTDP1 cells with camptothecin (screen for TDP1 inhibitors); chicken DT40 Tdp1-/-;hTDP1 cells + 20 nM CPT, ATP luminescence, 48 h; Potency, µM (highest dose often 46.2 µM), without a hit: top-dose activity change, negative = growth inhibition, hits mostly inhibitors; 420,000 tested, 12% active; AID 686979; further: potency means the concentration at half of the fitted maximal effect; nearly all actives have a fitted effect of over 55% in size
#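 Cell growth measured by CellTiter-Glo luminescence after a minimum 48 h, 37 C compound exposure with 20 nM CPT in Tdp1-knockout DT40 cells stably expressing hTDP1, seeded 400/well; qHTS titration format.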
# IL-1B inflam inh – inflammasome signaling inhibition, IL-1 beta readout. activity change, % at 57.5 µM. THP-1 LPS/ATP IL-1B secretion, AlphaLISA, 16 h; hits give low values. 360,000 tested, 4.7% active; in the data active means activity change below about -50%; inconclusive means mostly about -30% to -49%
#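 Secreted IL-1B measured by AlphaLISA bead assay after 16 h compound exposure of THP-1 cells; compounds (final up to 57.5 uM) added 1 h before LPS (250 ng/mL) and ATP (1.25 mM) stimulation; lower signal means less secretion.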
# ALOX12 inh – ALOX12 (human) lipoxygenase inhibition; P18054; purified 12hLO, xylenol orange hydroperoxide absorbance; Potency, µM (titrated, usually from 108 µM), without a hit: at the top dose activity change, negative = inhibition, usual class: inhibitors; 580,000 tested, 1.1% active; AID 1671190; further: potency means the concentration at half of the fitted maximal effect
# Target sequence (P18054 whole entry, looked up): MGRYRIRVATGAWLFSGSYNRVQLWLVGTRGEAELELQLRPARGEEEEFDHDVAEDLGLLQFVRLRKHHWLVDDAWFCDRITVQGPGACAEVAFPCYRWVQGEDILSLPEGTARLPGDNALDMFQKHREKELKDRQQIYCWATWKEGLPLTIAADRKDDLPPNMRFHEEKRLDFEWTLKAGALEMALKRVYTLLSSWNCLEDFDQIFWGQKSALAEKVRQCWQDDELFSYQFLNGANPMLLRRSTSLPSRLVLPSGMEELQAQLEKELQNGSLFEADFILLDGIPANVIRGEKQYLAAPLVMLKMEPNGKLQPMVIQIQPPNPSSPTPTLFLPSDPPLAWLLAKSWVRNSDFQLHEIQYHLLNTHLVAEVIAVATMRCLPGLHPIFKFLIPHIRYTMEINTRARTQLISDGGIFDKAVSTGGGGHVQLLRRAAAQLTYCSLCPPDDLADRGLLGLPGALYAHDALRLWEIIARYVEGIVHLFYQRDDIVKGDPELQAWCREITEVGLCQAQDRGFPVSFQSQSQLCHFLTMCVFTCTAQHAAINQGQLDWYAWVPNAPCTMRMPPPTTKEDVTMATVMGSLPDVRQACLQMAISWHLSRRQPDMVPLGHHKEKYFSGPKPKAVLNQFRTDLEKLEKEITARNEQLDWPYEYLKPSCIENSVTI
#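 Hydroperoxide product was detected by ferrous iron/xylenol orange as the 573 to 405 nm absorbance ratio. Arachidonic acid at 40 uM (final) was turned over for 30 min at room temperature by 150 nM human 12hLO, pH 7.0 Hepes buffer, after 15 min compound preincubation.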
# HT1080-NT tox – kills 2HG-producing HT-1080-NT fibrosarcoma cells; HT-1080-NT fibrosarcoma viability, CellTiter-Glo ATP luminescence, 48 h; Potency, µM (top dose mostly 46.1 µM), without a hit: at the highest dose activity, negative = less viability, hits mostly cytotoxic; 360,000 tested, 1.6% active; AID 686970;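 further: NT is the 2HG producing partner of a matched IDH1 knockdown line; potency means the concentration at half of the fitted maximal effect; 0% = DMSO-treated cells and -100% = media-only wells without cells; nearly all actives have a fitted effect of over 55% in size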
#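 Toxicity toward the 2HG-producing NT line was scored as %Activity, normalised to DMSO and no-cell wells, from CellTiter-Glo luminescence after 48 hours' treatment.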
# TDP1 cell noCPT – qHTS for Inhibitors of human tyrosyl-DNA phosphodiesterase 1 (TDP1): qHTS in cells in absence of CPT; 420,000 tested, 15% active; AID 686978, 2013; DT40 Tdp1-/- hTDP1 cells, no CPT, ATP luminescence, 48 h; Potency, µM (series often up to 46.2 µM), for inactives: top-dose activity change, negative = growth inhibition, hits mostly inhibitors; further: potency means the concentration at half of the fitted maximal effect; nearly all actives have a fitted effect of over 55% in size
#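 Camptothecin absent (DMSO only). Human TDP1-complemented DT40 knockout cells, 400 cells/well, 37 °C for minimum 48 hr; ATP measured via CellTiter-Glo, 30 min dark incubation, luminescence.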
# * hit, by the source's call; ? = inconclusive; . = not tested or not shown; [ ] = dose if it differs, or a comment. Unless noted, the call rests on the fitted dose curve; in most records, active means well fitted curve in the direction sought with a large enough effect; inconclusive means small, poorly fitted or top-dose-only effect, or another doubt; inactive means no such curve, though single readings can be large; an effect the other way counts as inactive or inconclusive. Unless noted, on the % scale 0 is the no-effect control and ±100 the full control effect.
SMILES,HT1080 IDH1KD tx,DT40 TDP1 CPT,IL-1B inflam inh,ALOX12 inh,HT1080-NT tox,TDP1 cell noCPT
COc1ccc(CN2CC(Oc3ccccc3C(=O)NCc3ccccc3)C2)c(OC)c1,.,.,.,46.2%,.,.
c1ccc(-c2nc3cc4ccccc4cc3[nH]2)nc1,?,?,-94.9*,1.9%,?,?
Cc1cc(C)nc(SCCn2c(N(C)Cc3ccccc3)nc3c2c(=O)n(C)c(=O)n3C)n1,2.7%,?,20.2,-19.7%,15.6%,?
O=C1Nc2ccccc2CC12CCN(CC1CC1)CC2,.,.,.,19.2%[176 µM],.,.
CC(=O)N(C)c1ccc(NC(=S)Nc2cccc3ccccc23)cc1,-7.9%,23.1µM*,12.6,-16.1%,-6.9%,?
COc1ccc2c(c1)c(C(=O)N/N=C/c1ccccc1Cl)c(C)n2C,4.2%,20.6µM*,-18.8,?,-2.0%,8.2µM*
O=C(CCn1c(=O)c2sccc2n(CC(=O)NCc2ccco2)c1=O)NCc1ccccc1,-5.5%,-11.3%,-11.0,-13.7%,0.1µM*,-5.0%
COc1cc(CCC(=O)Nc2cccc(S(=O)(=O)N(C)C)c2)cc(OC)c1OC,7.9%,?,8.0,-0.7%,6.8%,25.9µM*
CCn1cc(S(=O)(=O)c2ccc(C)cc2)c(=O)c2cc(F)c(N3CCN(C)CC3)cc21,-0.6%,-8.8%,3.7,9.1%,-1.1%,-12.1%
C=CCN(CC=C)C(=S)NC(=O)/C=C/c1ccccc1,13.6%,?,19.6,23.5%,10.3%,23.1µM*
C/C(=N\NC(=O)c1cccc(Br)c1)c1cccs1,.,.,.,61.6%,.,.
O=C(O)C1(Nc2ccccc2Cl)CCCC1,12.2%,6.4%,13.1,0.2%,17.9%,-6.7%
CCOc1ccc2cc(C#N)c(SCC(=O)N3CCC(C)CC3)nc2c1,0.8%,?,-3.2,-8.6%,-3.2%,20.6µM*
O=C(Nc1ccc(N2CCOCC2)c(Cl)c1)C1CCCCC1,4.1%,20.6µM*,-21.9,-5.7%,0.2%,16.4µM*
CN(Cc1ccccc1)Cc1cc(C[C@@H]2CC[C@H](O)[C@@H](CNC3CCOCC3)O2)no1,.,.,.,24.0%[176 µM],.,.
Fc1ccc(CN2CCc3nc(N4CCN(c5ccccc5F)CC4)ncc3C2)c(F)c1,.,-15.7%,.,-18.7%,.,0.6%
Cc1ccccc1CNc1ncnc2c1ncn2[C@@H]1O[C@H](CO)[C@@H](O)[C@H]1O,.,?,.,.,.,11.9µM*
CCn1c(SCC(=O)OC(C)C)nnc1-c1ccccc1,6.7%,3.8%,-63.9*,?,-5.5%,-3.5%
COc1ccccc1N1CCN(S(=O)(=O)c2ccc(-c3cnc(C4CC4)o3)cc2)CC1,-9.7%,?,27.7,8.5%,0.0%,20.6µM*
COc1ccc(NC(=S)Nc2ccc(OCc3ccccc3)cc2)c(OC)c1,-10.8%,20.6µM*,34.4,35.5µM*,-13.7%,25.9µM*
Cc1ccccc1-n1cnnc1SCCC(=O)Nc1ccc(S(=O)(=O)N(C)C)cc1,.,.,.,8.4%,.,.
COCCNC(=O)c1cc(S(=O)(=O)N(C)C2CCCCC2)ccc1Cl,8.8%,-27.6%,34.1,7.5%,5.8%,-29.7%
Cc1nn2c(NCc3cccnc3)c3c(nc2c1-c1ccccc1)CCC3,?,?,-75.6*,0.0%,-18.2%,?

# Screening data as filed in PubChem.
